Results filed as inconclusive are left out. Where a call stands in place of a potency, no number is given. The source holds several records for some structures; these can differ, active in one and inactive in another. Active and inactive are the calls of the source. Calls follow the shape of the full dose curve.
Also: nearly all actives have a fitted effect of over 45% in size.
Potency is read from the fitted curve at half-maximal effect.

A short description of the first assay: p53 small molecule agonists, cell-based qHTS assay with human liver microsomes: qHTS cell viability counter screen (AID 1963579). The settings on record: p53RE-bla HCT-116 viability, ATP luminescence, 16 h, HLM; series mostly up to 66 µM. In a few lines:
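Tox21 library compounds, delivered from DMSO stocks, were tested on p53RE-bla cells together with 0.5 mg/mL human liver microsomes and 0.5 mg/mL NADPH (final) over 16 h at 37 C; CellTiter-Glo luminescence served as the cytotoxicity measure.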
Background: qHTS replaces the single test concentration by a dilution series.
As for `COc1ccc(NC(C)=O)cc1`, the Potency result was “inactive”.
With `c1cnc2cc3c(cc2n1)C1CNCC3C1`, the Potency entry is “inactive”.
In the case of `OCc1c2ccccc2cc2ccccc12`, the Potency entry was “inactive”.
`Oc1ccc(Cl)cc1Sc1cc(Cl)ccc1O`: the Potency is 32.3 µM (active) and inactive.
As for `CCCc1ccccc1`, the Potency result was “inactive”.
Still for that read-out and setting: the value for `CC(=O)CC(C)=O` was “inactive”; that for `C=CC(=O)OCCCCCC` was “inactive”; that for `CC(C)(C)C(=O)OCOP(=O)(COCCn1cnc2c(N)ncnc21)OCOC(=O)C(C)(C)C` was “inactive”.
With `Oc1ccc(C(c2ccc(O)cc2)C(Cl)(Cl)Cl)cc1`, the Potency result was “inactive”.
Same read-out and setting: the entry for `Nc1cc(S(=O)(=O)O)cc2cc(S(=O)(=O)O)cc(O)c12` is “inactive”.
The same measure, in the same setting: the entry for `N=C(N=C(N)N)N1CCOCC1` is “inactive”; for `Oc1c(Cl)ccc(Cl)c1Cl` it is “inactive”.
For `CC1=CC[C@@]23C[C@@H]1C(C)(C)[C@@H]2CC[C@H]3C`, the Potency entry was “inactive”.
`O=C(O)c1cccc(C(F)(F)F)c1`: the Potency entry is “inactive”.
`CC(O)Cn1cnc2c1c(=O)n(C)c(=O)n2C` (stereo not drawn): the Potency result is “inactive”.
Consider `CN(C)CCOC(c1ccc(Cl)cc1)c1ccccn1` (stereo not drawn), for which the Potency result is “inactive”.
The same measure, in the same setting: the value for `O=C(O)c1cc(-c2ccccc2)nc2ccccc12` was “inactive”; that for `CC1(C)C(O)C(C)(C)C1O` (stereo not drawn) was “inactive”; that for `Cc1ccc(N(C)C)cc1` was “inactive”.
Take `C/C=C/C(=O)CCCC`: the Potency result is “inactive”.
The same measure, in the same setting: the entry for `CC(C)(c1ccc(O)cc1)c1ccc(O)cc1` is “inactive”; for `C=CCCCCCCCC` it is “inactive”.
Still for that read-out and setting: the value for `CC(C)=O` was “inactive”; that for `O=C(O)[C@@H]1[C@H]2C[C@H]3c4[nH]c5ccccc5c4CCN3C[C@@H]2CC[C@@H]1O` was “inactive”.
In the case of `C=CC(C)CCC=C(C)C` (stereo not drawn), the Potency entry was “inactive”.
As for `O=C(O)C(=O)Nc1cccc(-c2nn[nH]n2)c1`, the Potency result was “inactive”.
For `CN(C)N=Nc1ccccc1`, the Potency entry is “inactive”.
Take `OCCOc1ccc(OCCO)cc1`: the Potency result is “inactive”.
On the same count and under the same terms, the entry for `CC1=C(CC(=O)O)c2cc(F)ccc2/C1=C\c1ccc(S(C)=O)cc1` (stereo not drawn) is “inactive”.
In the case of `CC(C)CCCCCCc1ccc(O)cc1`, the Potency was 41.5 µM (active).
Still for that read-out and setting: the value for `C=CCS(=O)(=O)O` was “inactive”; that for `CCCCSCCCC` was “inactive”.
For `CCNc1nc(N)nc(Cl)n1`, the Potency result was “inactive”.
As to `Cc1ccc(N)cc1[N+](=O)[O-]`, the Potency result is “inactive”.
As for `Cc1c(C)c2c(c(C)c1O)CCC(C)(COc1ccc(CC3SC(=O)NC3=O)cc1)O2` (stereo not drawn), the Potency result was “inactive”.
As to `CCCC1O[C@@H]2C[C@H]3[C@@H]4CCC5=CC(=O)C=C[C@]5(C)[C@H]4[C@@H](O)C[C@]3(C)[C@]2(C(=O)CO)O1` (stereo partly drawn), the Potency result was “inactive”.
As for `CC(C[N+](C)(C)C)OC(N)=O` (stereo not drawn), the Potency result was “inactive”.
For `O=C(O)CCCCCCCCCCCC(=O)O`, the Potency result was “inactive”.
Turning to `COc1cc(C(=O)N2CCOCC2)cc(OC)c1OC`, the Potency entry was “inactive”.

Another assay can be described thus: p53 small molecule agonists, cell-based qHTS assay with rat liver microsomes: qHTS cell viability counter screen (AID 1963580). As to conditions: p53RE-bla HCT-116 + rat microsomes, ATP viability, 16 h; series mostly up to 66 µM. The procedure, abridged:
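Viability is assessed in parallel with the p53 reporter read: HCT-116 p53RE-bla cells receive compounds plus rat microsomes and NADPH (0.5 mg/mL final apiece), incubate 16 h at 37 C, and then CellTiter-Glo luminescence is recorded.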
For `COc1ccc(NC(C)=O)cc1`, the Potency result is “inactive”.
For `c1cnc2cc3c(cc2n1)C1CNCC3C1`, the Potency entry is “inactive”.
For the molecule `OCc1c2ccccc2cc2ccccc12`, the Potency result was “inactive”.
On to `Oc1ccc(Cl)cc1Sc1cc(Cl)ccc1O`, for which the Potency was 45.7 µM (active) and inactive.
With `CCCc1ccccc1`, the Potency entry is “inactive”.
Regarding `CC(=O)CC(C)=O`, the Potency result was “inactive”.
As to `C=CC(=O)OCCCCCC`, the Potency entry was “inactive”.
Regarding `CC(C)(C)C(=O)OCOP(=O)(COCCn1cnc2c(N)ncnc21)OCOC(=O)C(C)(C)C`, the Potency result was “inactive”.
In the case of `Oc1ccc(C(c2ccc(O)cc2)C(Cl)(Cl)Cl)cc1`, the Potency result is “inactive”.
For `Nc1cc(S(=O)(=O)O)cc2cc(S(=O)(=O)O)cc(O)c12`, the Potency result was “inactive”.
Regarding `N=C(N=C(N)N)N1CCOCC1`, the Potency result was “inactive”.
Turning to `Oc1c(Cl)ccc(Cl)c1Cl`, the Potency entry is “inactive”.
Take `CC1=CC[C@@]23C[C@@H]1C(C)(C)[C@@H]2CC[C@H]3C`: the Potency result is “inactive”.
In the case of `O=C(O)c1cccc(C(F)(F)F)c1`, the Potency result is “inactive”.
With `CC(O)Cn1cnc2c1c(=O)n(C)c(=O)n2C` (stereo not drawn), the Potency result is “inactive”.
Regarding `CN(C)CCOC(c1ccc(Cl)cc1)c1ccccn1` (stereo not drawn), the Potency result is “inactive”.
Regarding `O=C(O)c1cc(-c2ccccc2)nc2ccccc12`, the Potency entry was “inactive”.
In the case of `CC1(C)C(O)C(C)(C)C1O` (stereo not drawn), the Potency entry was “inactive”.
For `Cc1ccc(N(C)C)cc1`, the Potency entry is “inactive”.
Still for that read-out and setting: the entry for `C/C=C/C(=O)CCCC` is “inactive”; for `CC(C)(c1ccc(O)cc1)c1ccc(O)cc1` it is “inactive”; for `C=CCCCCCCCC` it is “inactive”.
Still for that read-out and setting: the entry for `CC(C)=O` is “inactive”; for `O=C(O)[C@@H]1[C@H]2C[C@H]3c4[nH]c5ccccc5c4CCN3C[C@@H]2CC[C@@H]1O` it is “inactive”; for `C=CC(C)CCC=C(C)C` (stereo not drawn) it is “inactive”.
On to `O=C(O)C(=O)Nc1cccc(-c2nn[nH]n2)c1`, for which the Potency result is “inactive”.
Turning to `CN(C)N=Nc1ccccc1`, the Potency entry is “inactive”.
The same measure, in the same setting: the entry for `OCCOc1ccc(OCCO)cc1` is “inactive”; for `CC1=C(CC(=O)O)c2cc(F)ccc2/C1=C\c1ccc(S(C)=O)cc1` (stereo not drawn) it is “inactive”; for `CC(C)CCCCCCc1ccc(O)cc1` it is 18.5 µM (active).
Take `C=CCS(=O)(=O)O`: the Potency entry was “inactive”.
Turning to `CCCCSCCCC`, the Potency entry is “inactive”.
Regarding `CCNc1nc(N)nc(Cl)n1`, the Potency result is “inactive”.
As for `Cc1ccc(N)cc1[N+](=O)[O-]`, the Potency result is “inactive”.
Same read-out and setting: the value for `Cc1c(C)c2c(c(C)c1O)CCC(C)(COc1ccc(CC3SC(=O)NC3=O)cc1)O2` (stereo not drawn) was “inactive”; that for `CCCC1O[C@@H]2C[C@H]3[C@@H]4CCC5=CC(=O)C=C[C@]5(C)[C@H]4[C@@H](O)C[C@]3(C)[C@]2(C(=O)CO)O1` (stereo partly drawn) was “inactive”.
Still for that read-out and setting: the entry for `CC(C[N+](C)(C)C)OC(N)=O` (stereo not drawn) is “inactive”.
In the case of `O=C(O)CCCCCCCCCCCC(=O)O`, the Potency result was “inactive”.
Still for that read-out and setting: the value for `COc1cc(C(=O)N2CCOCC2)cc(OC)c1OC` was “inactive”.
